Consider 40 molecules from PubChem BioAssay (Tox21).

Values without a mark were called inactive. Entries that show only a call come without a potency. Active and inactive are the calls of the source. Calls come from the whole dose curve.

Gonadotropin-releasing hormone receptor (Homo sapiens), sequence (P30968 whole entry, looked up): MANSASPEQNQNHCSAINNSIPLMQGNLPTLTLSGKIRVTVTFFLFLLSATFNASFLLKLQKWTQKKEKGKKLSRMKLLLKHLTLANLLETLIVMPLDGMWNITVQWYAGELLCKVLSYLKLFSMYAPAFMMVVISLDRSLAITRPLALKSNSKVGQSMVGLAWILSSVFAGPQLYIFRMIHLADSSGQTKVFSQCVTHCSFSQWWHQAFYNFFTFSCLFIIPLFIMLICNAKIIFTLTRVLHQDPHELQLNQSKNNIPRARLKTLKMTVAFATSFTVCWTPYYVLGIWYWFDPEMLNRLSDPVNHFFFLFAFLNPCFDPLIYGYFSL

The target in this assay is Gonadotropin-releasing hormone receptor (Homo sapiens) (UniProt P30968). As to the kind of experiment: Human gonadotropin-releasing hormone receptor (GnRHR) small molecule agonists, calcium flux assay in GnRHR-HEK293 cells (AID 1920063). Note: nearly all actives have a fitted effect of over 35% in size. To be noted: calcium flux fluorescence, agonist mode; series mostly up to 57.6 µM; activity change: at the top concentration. From the text:
National Center for Advancing Translational Sciences [NCATS]
Division of Preclinical Innovation [DPI]
U.S. Environmental Protection Agency [EPA]
National Institutes of Environmental Health Sciences [NIEHS]
National Toxicology Program [NTP]
U.S. Food and Drug Administration [FDA]
Gonadotropin-releasing hormone receptor (GnRHR) is a G-protein-coupled receptor (GPCR) and acts (through phospholipase C) to increase intracellular inositol trisphosphate and then release intracellular calcium stores. Cell-based GnRHR-Hek293 calcium influx assay is using HEK293 cells that have been genetically engineered to express the human GnRHR, which activity can be measured by calcium signaling. A compound/drug can activate (agonist) GnRHR that can be monitored by levels of intracellular calcium.
GnRHR-HEK293 cells developed by Codex Corp contain human GnRHR reporter gene, which was stably integrated into HEK 293 cells. The compound activation can be detected by fluorescence intensity via calcium flux assay. This cell line has been used to screen the Tox21 10K compound library to identify GnRHR agonists.
GnRHR-Hek293 cells were dispensed at 1500cells/4uL/well in 1536-well black wall/clear bottom plates using a multidrop dispenser. After the assay plates were incubated at a 37 C/5% CO2 incubator for 18 hours, 4 uL of Calcium Dye Solution was added to each well. The plates were incubated at 37 C for 1 hour. For agonist mode, 23 nL of compounds dissolved in DMSO, positive controls or DMSO only was transferred to the assay plate by a pin tool station. The fluorescence intensity in the plates was measured using FDSS 7000EX kinetic plate reader with a filter set of Ex/Em=480/540 for 3 min at 1 sec intervals. Each test compound was measured at 15 concentrations and in triplicates.
Take `C/C(=N\NC(=O)Nc1cc(F)cc(F)c1)c1ncccc1C(=O)O`: the Potency entry is “inactive”.
In the case of `CCCC(C)(COC(N)=O)COC(N)=O`, the “activity change” value was 0.682%.
For `CCOC(=O)C(C)OC(=O)c1cc(Oc2ccc(C(F)(F)F)cc2Cl)ccc1[N+](=O)[O-]` (stereo not given), the Potency result was “inactive”.
Same read-out and setting: next, `CCN(CC)CCO`: “inactive”.
Still for that read-out and setting: then `CC(C)(C#N)N=NC(C)(C)C#N`, with “inactive”.
Still for that read-out and setting: then `Nc1ccccc1C(=O)OCCc1ccccc1`, with “inactive”.
With `O=S1OCC2C(CO1)C1(Cl)C(Cl)=C(Cl)C2(Cl)C1(Cl)Cl` (stereo not given), the “activity change” value was 9.45%.
For `CC(C)COC(=O)c1ccccc1C(=O)OCC(C)C`, the Potency result was “inactive”.
Same read-out and setting: next, `CCNCC`: “inactive”.
As for `N#CC(Cl)(Cl)Cl`, the “activity change” value was 0.897%.
On to `Oc1cc(Cl)c(Cl)cc1Cl`, for which the Potency entry is “inactive”.
The same measure, in the same setting: then `O=C1CCCN1`, with “inactive”.
Take `CCOc1nc(F)cc2nc(S(=O)(=O)Nc3c(Cl)cccc3Cl)nn12`: the “activity change” value was 0.968%.
As to `CCCCN(CC)C(=O)SCCC`, the Potency entry is “inactive”.
For the molecule `C=CCCC#N`, the “activity change” value was -1.34%.
In the case of `C=CC(C)=O`, the “activity change” value is -0.747%.
On to `CCOC(=O)CC(SP(=O)(OC)OC)C(=O)OCC` (stereo not given), for which the Potency entry is “inactive”.
For `Cc1nn(-c2cc(NS(C)(=O)=O)c(Cl)cc2Cl)c(=O)n1C(F)F`, the “activity change” value is 0.0034%.
Same read-out and setting: next, `CCC(=O)c1ccccc1`: -0.377%; `CO[C@@H]1[C@H](OC(=O)NC(=O)CCl)CC[C@]2(CO2)[C@H]1[C@@]1(C)O[C@@H]1CC=C(C)C`: 0.0131% [at 11.8 µM, hits give high values]; `CC(=NC#N)N(C)Cc1ccc(Cl)nc1`: 1.13%.
On the same count and under the same terms, then `COc1cccc(C=O)c1`, with -1.02%.
On to `Oc1c(Br)cc(Br)cc1Br`, for which the Potency result was “inactive”.
On the same count and under the same terms, then `C[C@H]1CCCC(=O)CCC/C=C/c2cc(O)cc(O)c2C(=O)O1`, with “inactive”.
The same measure, in the same setting: then `CCCN(CCC)N=O`, with “inactive”; and `CC(C)OC(=O)Nc1cccc(Cl)c1`, with “inactive”.
Same read-out and setting: then `CCCC[n+]1cccc(C)c1`, with “inactive”.
For the molecule `O=C(Cl)C(Cl)Cl`, the “activity change” value is 1.63%.
On the same count and under the same terms, then `COc1ccc2c3c1O[C@H]1[C@H](O)CC[C@H]4[C@@H](C2)N(C)CC[C@@]341`, with 1.14%.
Take `CNC(=O)O/N=C/C(C)(C)SC`: the Potency result is “inactive”.
Still for that read-out and setting: then `CCCCCCCCCCCCCCCCCC(=O)O`, with “inactive”.
As for `CON(C)C(=O)Nc1ccc(Cl)cc1`, the “activity change” value was -0.615%.
In the case of `NNC(=O)c1ccccc1`, the “activity change” value was 2.56%.
As to `O=S(=O)(c1ccc(O)cc1)c1ccc(O)cc1`, the Potency result was “inactive”.
On the same count and under the same terms, next, `N#Cc1cccc(C#N)c1`: “inactive”.
In the case of `O=[N+]([O-])c1ccc(CBr)cc1`, the “activity change” value was -0.808%.
For `O=[N+]([O-])c1ccccc1-c1ccccc1`, the “activity change” value was -0.349%.
On to `Cl[C@H]1OCCO[C@@H]1Cl`, for which the Potency entry was “inactive”.
Take `CCBr`: the “activity change” value was -1.6%.
With `NCC(O)c1ccc(O)cc1` (stereo not given), the Potency entry is “inactive”.
